This excerpt belongs to a sample that is enriched for hits.
14-3-3g Raf: alters human 14-3-3 gamma binding to Raf peptide; FP, 14-3-3gamma / TMR-pS259-Raf peptide binding; inhibition, % at 40 µM; 160,000 tested, 0.19% active; in the data active = inhibition above about 30%;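 note: 0% = protein plus tracer without compound and 100% = blank with tracer alone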
Target sequence (P61981 whole entry, looked up): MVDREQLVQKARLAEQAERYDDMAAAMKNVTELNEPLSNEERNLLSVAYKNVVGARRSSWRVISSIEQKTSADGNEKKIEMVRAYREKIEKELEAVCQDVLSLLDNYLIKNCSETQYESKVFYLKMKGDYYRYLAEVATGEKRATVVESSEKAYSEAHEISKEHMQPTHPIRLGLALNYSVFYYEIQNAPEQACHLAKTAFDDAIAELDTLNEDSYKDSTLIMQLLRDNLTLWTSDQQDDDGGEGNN
An asterisk follows results filed as active; ! = not active in a repeat.

For COc1cc2c(cc1OC)C(C(=O)N(C)C1CCCCC1)C(c1ccccc1F)N(C)C2=O (stereo not given) the results were 14-3-3g Raf 0.
For CC1(C)CC(=O)C2=C(C1)Nc1ccccc1N(C(=O)C(F)(F)F)C2c1cccnc1 (stereo not given) the results were 14-3-3g Raf 2.
CCNC(=O)C1CC(=O)N(CCCc2ccccc2)C(=Nc2ccc(OC)cc2)S1 (stereo not given) was read as 14-3-3g Raf 0.
`CS(=O)(=O)Nc1ccc(C2=NN(S(C)(=O)=O)C(c3ccc(F)cc3)C2)cc1` (stereo not given) gave 14-3-3g Raf -176.
Fc1ccc(-c2csc3ncnc(N4CCN(CCOc5ccccc5)CC4)c23)cc1 was read as 14-3-3g Raf 1.
`CC1(C)CC(=O)c2sc(N3CCCCC3)nc2C1` gave 14-3-3g Raf 1.
For CCCCn1c(SCc2ccccc2Cl)nc2c1c(=O)[nH]c(=O)n2C the results were 14-3-3g Raf -6.
Screening COc1ccc(-c2nc3ccccc3o2)cc1NC(=O)c1ccc(-c2ccccc2[N+](=O)[O-])o1 returned 14-3-3g Raf -60.
C=CCOC(=O)C1=C(C)Nc2nnnn2C1c1cc(Br)ccc1OC (stereo not given) was read as 14-3-3g Raf -1.
CCN1CCN(CCCNC(=O)c2cc3cc4ccc(C)cc4nc3o2)CC1 was read as 14-3-3g Raf -9.
For COc1cc(C=Nc2ccc(NC(C)=O)cc2)cc(OC)c1OC the results were 14-3-3g Raf -1.
For O=C1c2cccc3c(Nc4ccccc4)ccc(c23)C(=O)N1c1ccccc1 the results were 14-3-3g Raf -9.
Screening O=C(NS(=O)(=O)c1ccc(Br)cc1)c1ccccc1 returned 14-3-3g Raf -3.
Screening Cc1ccc(CSc2nnc3c(n2)OC(c2ccncc2)Nc2ccccc2-3)cc1 (stereo not given) returned 14-3-3g Raf 76*.
O=C(Nc1cccc(N=Cc2c(O)ccc3cc([N+](=O)[O-])ccc23)c1)c1ccccc1 was read as 14-3-3g Raf 32*.
For CCCSc1nnc2c(n1)OC1(CCCC1)Nc1ccc(Br)cc1-2 the results were 14-3-3g Raf -58.
Screening CCCCCn1c2ccccc2c2nc3ccccc3nc21 returned 14-3-3g Raf -3.
`COc1ccccc1N1CCN(S(=O)(=O)c2c(C)sc3ncn(CC(=O)NCc4ccco4)c(=O)c23)CC1` gave 14-3-3g Raf -28.
For Oc1ccc2ccccc2c1/C=N/n1cnnc1 the results were 14-3-3g Raf -8.
`CCSc1nnc2c(n1)OC(c1cc3c(cc1Cl)OCO3)Nc1ccccc1-2` (stereo not given) gave 14-3-3g Raf 21.
For CCOC(=O)c1c(N=CC2C(=O)NC(=S)NC2=O)sc2c1CCCCC2 the results were 14-3-3g Raf -57.
Cc1cccc(N=Cc2c(O)c(C(=O)Nc3ccccc3C)cc3ccccc23)c1 was read as 14-3-3g Raf -16.
O=C(O)c1c[nH]c2ccc(S(=O)(=O)N3CCCCC3c3cccnc3)cc2c1=O (stereo not given) was read as 14-3-3g Raf 57*.
For COCCCNC(=O)CSc1ccc2c3c(cccc13)C(=O)c1ccccc1-2 the results were 14-3-3g Raf 105*.
`Cc1cccc(Nc2ccc3noc4c3c2C(=O)c2ccccc2-4)c1` gave 14-3-3g Raf -126.
For CCOc1ccccc1Nc1nc(-c2ccccc2)cs1 the results were 14-3-3g Raf -7.
`COc1ccc(N2C(=O)CC(Sc3nc(C)c4ccc(C)cc4n3)C2=O)cc1` (stereo not given) gave 14-3-3g Raf -13.
Screening CCCNC(=O)Cn1cnc2sc(C(=O)N3CC(C)CC(C)C3)c(C)c2c1=O (stereo not given) returned 14-3-3g Raf 4.
`COc1cc(N/C(=N\c2nc(C)cc(C)n2)NC(=O)c2ccccc2)c(OC)cc1Cl` gave 14-3-3g Raf 3.
For Cc1ccc(CNC(=O)c2c(C)cc(=O)oc2C)cc1 the results were 14-3-3g Raf -4.
For Cc1cc(C)n(-c2ccccc2O)n1 the results were 14-3-3g Raf 0.
`CCc1ccc(OCC(=O)n2cc(C(=O)OC)c3ccccc32)cc1` gave 14-3-3g Raf -75.
O=C1c2cccc3c(NCCO)ccc(c23)C(=O)N1c1ccc(Cl)cc1 was read as 14-3-3g Raf 140*.
`CCOc1cc(OCC)cc(C(=O)Nc2ccc(-c3nc4ncccc4o3)cc2)c1` gave 14-3-3g Raf -6.
Screening CC(=O)Nc1ccc(NC2=CC(=NS(=O)(=O)c3cccs3)c3ccccc3C2=O)cc1 returned 14-3-3g Raf -2.
Cc1[nH]c(=O)[nH]c(=O)c1NCCO was read as 14-3-3g Raf -4.
Screening COc1ccc(C(=O)Nc2c3c(nn2-c2cccc(Cl)c2)CSC3)cc1OC returned 14-3-3g Raf -7.
O=C(c1cccnc1)N1CCC(N2CCN(c3ccccc3)CC2)CC1 was read as 14-3-3g Raf -4.
Screening Cc1ccccc1-n1c(=S)[nH]c2ccsc2c1=O returned 14-3-3g Raf -1.
O=C1C2C3C=CC(C3)C2C(=O)N1c1ccc(NCCC2=CCCCC2)c([N+](=O)[O-])c1 (stereo not given) was read as 14-3-3g Raf 0.
Screening C[C@H](Cc1ccc(O)c(O)c1)[C@@H](C)Cc1ccc(O)c(O)c1 returned 14-3-3g Raf -10.
`O=C(c1ccc(Cn2c(=S)[nH]c3cc4c(cc3c2=O)OCO4)cc1)N1CCc2ccccc2C1` gave 14-3-3g Raf -25.
Screening O=C1C2=C(C(c3ccccc3)=NCCN2)C(c2ccccc2Cl)N1c1ccccc1 (stereo not given) returned 14-3-3g Raf 0.
For O=C(NCC1(c2ccccc2)CCOCC1)C1(c2ccccc2)CCOCC1 the results were 14-3-3g Raf -8.
For CSc1nnc2c(n1)OC(C1CC=C(C)CC1)Nc1ccccc1-2 (stereo not given) the results were 14-3-3g Raf 37*!.
Screening CCn1c2ccccc2c2nc3cc4ccccc4cc3nc21 returned 14-3-3g Raf 116*.
`O=C1C=C(Nc2cccc([N+](=O)[O-])c2)C(=O)c2ccccc21` gave 14-3-3g Raf 0.
For C=CCSc1nnc2c(n1)OC(c1cccc(F)c1)Nc1ccccc1-2 (stereo not given) the results were 14-3-3g Raf -98.
For CCOC(=O)c1cnc2c(C#N)cnn2c1-c1ccccc1 the results were 14-3-3g Raf 0.
For CC1=C(C(=O)OC(C)C)C(c2coc3ccccc3c2=O)C2=C(CC(c3cccs3)CC2=O)N1 (stereo not given) the results were 14-3-3g Raf -1.
`Cc1c(Cl)c(C)c([N+](=O)[O-])c(O)c1C=Nc1ccc(C(=O)O)cc1` gave 14-3-3g Raf 45*.
`Cc1ccc(CSc2nnc3c(n2)OC(c2ccccn2)Nc2ccccc2-3)cc1` (stereo not given) gave 14-3-3g Raf -6.
`CCOc1cccc(C2Nc3ccccc3-c3nnc(SC)nc3O2)c1OC` (stereo not given) gave 14-3-3g Raf -1.
CCSc1c(C(=O)Nc2cccc(Cl)c2)ccc2c1C(=O)c1ccccc1C2=O was read as 14-3-3g Raf -3.
CC(=O)Nc1cc(C(=O)N2CCOCC2)ccc1Sc1ccc(C)cc1 was read as 14-3-3g Raf -5.
`Cc1cc(Br)ccc1N=Cc1c(O)ccc2ccccc12` gave 14-3-3g Raf -2.
Screening Cc1cccc(N(CC(=O)NC2CCCCC2)S(=O)(=O)c2ccccc2)c1C returned 14-3-3g Raf 38*.
O=C1c2ccccc2-c2c(NC3CCCCC3)c(=O)[nH]c3cccc1c23 was read as 14-3-3g Raf active.

Source: PubChem (Emory University Molecular Libraries Screening Center)
